Bioassay records from PubChem.
Only some compounds are listed: those with a hit (about 6.2% of all), similar ones and a draw of the others.
GRIN3A LBD mod – binders of NR3A ligand-binding domain, primary screen, biophysical, differential scanning fluorimetry, uHTS. Glutamate receptor ionotropic, NMDA 3A (GRIN3A) ligand-binding domain. Tm shift relative to glycine control, % at 25 µM. AID 1259313, 2017. NR3A LBD differential scanning fluorimetry, Tm shift; 0% = protein alone, 100% = glycine-bound protein. 340,000 tested, 2.5% active;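 active means melting temperature shift of at least 10% of the positive control shift, at one fixed dose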
H9c2 protect – cardioprotection against H2O2-induced cell death, primary screen, uHTS, H9c2 cells, ATPLite luminescence; H9c2 cardiomyocytes, H2O2 injury protection, 2 h; 360,000 tested, 0.63% active; protection from H2O2 cell death, % at 20 µM; AID 588492, 2011;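 active means compounds giving at least 50% protection of heart cells from peroxide-induced death in the single-dose screen, raw or plate-pattern-corrected value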;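 further: 0% = DMSO wells with peroxide and 100% = DMSO wells without peroxide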
AHR act – AHR activators, primary screen, cell-based, luminescence, luciferase reporter, human; activation, % at 5 µM; 320,000 tested, 2.5% active; AHR-responsive luciferase reporter cells; AID 2796, 2010; in the data active means activation above about 47%;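 further: 0% = vehicle wells and 100% = reference agonist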
Target sequence (P35869 whole entry, looked up): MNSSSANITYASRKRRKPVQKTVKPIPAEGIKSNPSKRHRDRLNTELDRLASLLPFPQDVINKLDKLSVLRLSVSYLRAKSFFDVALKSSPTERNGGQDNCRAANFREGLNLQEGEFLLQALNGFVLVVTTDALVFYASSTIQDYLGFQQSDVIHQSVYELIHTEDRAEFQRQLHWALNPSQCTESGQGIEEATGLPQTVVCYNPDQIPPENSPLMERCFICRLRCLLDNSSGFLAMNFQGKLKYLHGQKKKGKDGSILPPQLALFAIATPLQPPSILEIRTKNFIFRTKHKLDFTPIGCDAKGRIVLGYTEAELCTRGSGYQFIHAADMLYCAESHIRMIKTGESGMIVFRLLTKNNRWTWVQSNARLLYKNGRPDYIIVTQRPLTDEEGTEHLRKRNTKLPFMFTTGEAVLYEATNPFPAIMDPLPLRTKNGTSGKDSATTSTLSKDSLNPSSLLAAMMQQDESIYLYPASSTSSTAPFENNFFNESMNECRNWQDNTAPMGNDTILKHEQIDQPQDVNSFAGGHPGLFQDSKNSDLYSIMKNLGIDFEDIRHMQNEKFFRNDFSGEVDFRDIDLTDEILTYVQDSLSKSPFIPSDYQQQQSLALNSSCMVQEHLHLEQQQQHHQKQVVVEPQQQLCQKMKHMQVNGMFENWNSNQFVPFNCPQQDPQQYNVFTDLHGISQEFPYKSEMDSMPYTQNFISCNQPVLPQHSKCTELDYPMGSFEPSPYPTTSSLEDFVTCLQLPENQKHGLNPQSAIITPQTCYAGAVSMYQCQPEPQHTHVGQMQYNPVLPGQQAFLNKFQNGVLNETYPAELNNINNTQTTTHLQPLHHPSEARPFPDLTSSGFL
AI-2 QS modul – Vibrio harveyi AI-2 quorum sensing modulators, primary screen, JMH597 strain, luminescence/OD600 ratio. activity change, % at 7.5 µM. Vibrio harveyi JMH597 AI-2 luminescence/OD600 ratio, 9 h; active compounds read low; strain lacks LuxN and CqsS sensors; 0 = neutral-control median. 300,000 tested, 0.4% active; in the data active means activity change below about -75%, passing the limit was not always enough;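 further: luminescence divided by OD600 gain over 9 h not by final OD600 alone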
SUMO Mot1 rescue – yeast Mot1-301 growth rescue at high temperature, primary screen, SUMOylation pathway inhibitor project, S. cerevisiae, ATP luminescence, 38.5C; S. cerevisiae Mot1-301 growth rescue; percent above DMSO median, 100 means doubled; 320,000 tested, 1% active; growth rescue, % at 18.8 µM; AID 2716, 2010;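 active means every valid replicate shows activation above 250% relative to neutral control wells; inactive means the rest, any valid replicate at or below 250%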;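 further: OY570 slx delta 5 strain wells were the positive control but not used for scaling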
NTR1 ag – agonists of human NTR1, primary screen, imaging, U2OS cells, beta-arrestin-GFP, high content. Neurotensin receptor type 1 (Homo sapiens), P30989. NTR1-U2OS beta-arrestin-GFP spot imaging, agonist mode. activation, % at 20 µM. 330,000 tested, 0.17% active. AID 493036, 2011;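 active means activation at or above 40% of the spot to cytoplasm intensity ratio, with at least 20 cells analyzed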;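 further: 0% = DMSO without peptide and 100% = 100 nM NTR1 peptide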
AHR act cf – AHR activators, confirmation, cell-based, luminescence, luciferase reporter, human; shares compounds with AHR act; human cells, AHR-responsive luciferase reporter; activation, % at 9 µM; 2,300 tested, 87% active; in the data active means activation above about 49%;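 further: HepG2 hepatoma cells carrying a DRE-driven firefly luciferase reporter; 0% = vehicle wells and 100% = reference agonist wells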
PXR counter – human PXR activators, counter-screen for AHR activator project, cell-based, luciferase luminescence | 2,300 tested, 88% active | cell-based PXR reporter | activation, % at 11.6 µM | AID 434939, 2010 | shares compounds with AHR act; in the data active means activation above about 11%;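 further: human hepatoma DPX-2 cells expressing full-length human PXR; 0% = DMSO and 100% = reference agonist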
* hit, by the source's call; . = no result shown.

SMILES | GRIN3A LBD mod | H9c2 protect | AHR act | AI-2 QS modul | SUMO Mot1 rescue | NTR1 ag | AHR act cf | PXR counter
Cc1cc(-c2nc3ccccc3o2)c2ccccc2n1 | 1 | 7 | 105* | 15 | -2 | 8 | 135* | 11*
Nc1cc2c3c(cccc3c1)C(=O)N(CCN1CCCC1)C2=O | 0 | 18 | 142* | 23 | 5 | . | 201* | .
Fc1ccc(-c2cnn3c(-c4ccncc4)ccnc23)cc1 | 1 | -14 | 135* | 29 | 11 | 0 | 45 | 27*
Cn1c(=O)c([N+](=O)[O-])c(NCc2ccc3c(c2)OCO3)c2ccccc21 | -1 | 5 | 89* | 0 | 7 | 0 | 99* | 86*
Cc1[nH]c2ccccc2c1/C=N/Nc1nc(Nc2ccc(F)cc2)nc(N2CCOCC2)n1 | -3 | 8 | 39 | 16 | 24 | 15 | . | .
O=C(c1cc(-c2ccc(Cl)cc2)on1)N1CCOCC1 | -2 | -11 | -4 | 10 | 6 | -1 | . | .
O=C(COC(=O)c1cccc(Cl)c1)Nc1cccc(S(=O)(=O)NC2=NCCC2)c1 | 0 | -7 | 3 | . | 16 | -1 | . | .
Nc1c(Cl)c(Cl)nc(C(=O)N/N=C/c2cccnc2)c1Cl | 0 | -2 | 86* | 20 | 4 | 1 | 78* | 40*
CCOc1ccc2nc(NC(=O)c3ccco3)sc2c1 | 8 | -17 | -7 | 25 | -46 | 2 | . | .
Cc1nnc(Nc2ccc3c(c2)OCO3)c2ccccc12 | 4 | 4 | 84* | 10 | 11 | 2 | 105* | 161*
COCc1cc(=O)n2[nH]c(-c3cccc(Br)c3)cc2n1 | -5 | -8 | 120* | 3 | -5 | -1 | 115* | 13*
Cc1nn2c(-c3ccc(F)cc3)ccnc2c1Br | -2 | -4 | 82* | 14 | 10 | 0 | 109* | 25*
O=S(=O)(/C=C/c1ccccc1)NC1CCCCCC1 | -2 | -9 | 1 | 22 | 31 | -1 | . | .
Cc1cccc(NC(=O)COC(=O)Cc2cccs2)c1C | 0 | -2 | -2 | 10 | . | 1 | . | .
C/C=C/C(=O)OCC(=O)Nc1cc(-c2cc(C)c(C)cc2C)nn1-c1ccccc1 | -3 | -6 | 105* | 16 | 77 | 5 | 90* | 85*
Cc1ccc2c(c1)N(CC(=O)NCCC1=CCCCC1)C(=O)c1cccnc1O2 | -2 | 3 | 0 | 5 | -6 | 3 | . | .
COc1ccc(N)c2c1C(=O)c1ccccc1C2=O | 0 | 13 | 2 | 11 | -18 | . | . | .
Cc1cc(Br)ccc1NC(=O)c1sc2ncnc(N3CCN(c4ccccn4)CC3)c2c1C | -13 | 5 | 80* | 26 | 16 | -1 | 91* | 19*
COc1ccc(S(=O)(=O)NCc2ccc(C(=O)O)cc2)cc1 | -2 | 0 | -1 | 21 | 8 | -1 | . | .
O=S1(=O)C[C@H](N2CC[C@@H](O)C2)[C@@H](COCc2ccccc2)N1 | . | 2 | . | . | . | . | . | .
Cc1nc2c(-c3ccc(Cl)cc3)cnn2c(N)c1-c1ccc(F)cc1 | 6 | -14 | 15 | 0 | -10 | 17 | . | .
C#CCn1c(O)c(N=NC(=O)CNC(=O)c2cccnc2)c2ccccc21 | -1 | -1 | 92* | 17 | 10 | 0 | 106* | 25*
Cc1cc(C)n(-c2nc3ccccc3c3nc(C)nn23)n1 | 0 | 6 | 2 | 8 | -15 | 0 | . | .
